According to PubChem BioAssay (NCI):
About 83,000 compounds went through this panel and 20% of them were active in at least one assay; those are over-represented in the sample as a whole.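 The test compound was applied at a single concentration to cells in 96-well plates for 48 hours, and percent growth was recorded.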 Calls of active or inactive are those of the source. The calls were made as follows: active = growth percent below 10; inactive = the rest.

Legend:
Test in all cases: NCI-60 one-dose screen, 48 h (100 = growth as untreated, 0 = no growth, -100 = all killed)
Conditions in all cases: 10 µM
[1] = system: NCI-H23 lung
[2] = system: NCI-H226 lung
[3] = system: NCI-H322M lung
[4] = system: HOP-62 NSCLC
[5] = system: NCI-H460 lung
[6] = system: HOP-92 NSCLC
[7] = system: NCI-H522 lung
[8] = system: A549/ATCC NSCLC
[9] = system: 786-0 renal
[10] = system: COLO 205 colon
[11] = system: DU-145 prostate
[12] = system: K-562 leukemia
[13] = system: MALME-3M melanoma
[14] = system: RXF 393 renal
[15] = system: SF-268 CNS
[16] = system: SF-295 CNS
[17] = system: SF-539 CNS
[18] = system: UACC-257 melanoma
[19] = system: M14 melanoma
[20] = system: MDA-MB-231 breast

Measured: growth

O=C(CSc1ccc(-c2ccc(Cl)cc2)nn1)Nc1ccc(Cl)c(C(F)(F)F)c1
active: [12] 9.36%
inactive: [1] 73.6% | [2] 76.1% | [3] 89.1% | [4] 57.4% | [5] 98.6% | [6] 75.8% | [7] 55.1% | [8] 70.5% | [9] 80.6% | [10] 74.8% | [11] 80% | [13] 54.1% | [14] 71.1% | [15] 73.7% | [16] 56.3% | [17] 60.7% | [18] 67.7% | [19] 50.6%

CCN1CCN(c2ccc(NC(=O)Nc3ccc4c(c3F)CCN4c3ccnc(C(=O)NC)c3)cc2C(F)(F)F)CC1
active: [1] -79.4% | [4] -49.3% | [5] -87.6% | [8] -81.4% | [9] -95.9% | [11] -91.2% | [13] -94.3% | [20] -88.9% | [14] -93% | [15] -64.2% | [16] -74.1% | [17] -100% | [19] -92.6%
inactive: [2] 95% | [3] 90.5% | [6] 82.3% | [7] 110% | [10] 120% | [18] 99.3%

COc1cccc(-c2nn(-c3ccccc3)cc2-c2ccnc(NCCCNC(=O)Nc3ccc(F)cc3)c2)c1
inactive: [1] 17% | [2] 16.4% | [3] 43.7% | [5] 15.2% | [8] 15.1% | [11] 54.1% | [15] 26.1%
active: [4] 7.43% | [6] -25% | [7] -3.16% | [9] -11.3% | [10] -0.929% | [13] -24.7% | [20] -1.32% | [14] 0.912% | [16] -40.5% | [17] -29.9% | [18] -11.9% | [19] -21%

O=C1Nc2ccc(Cl)cc2/C1=C/c1cccc(OCc2ccccc2)c1
inactive: [1] 31% | [2] 17.2% | [3] 44.6% | [4] 32.9% | [5] 13.5% | [6] 16.5% | [7] 35.9% | [8] 43.2% | [9] 40.5% | [10] 45.8% | [11] 45.3% | [12] 10.3% | [13] 45.8% | [15] 28.5% | [16] 31.7% | [17] 35.3% | [18] 45.8% | [19] 27%
active: [14] -0.942%

Cc1ccc(C(C)C)cc1NC(=O)c1ccccc1N(C)C
inactive: [1] 82.4% | [2] 99.3% | [3] 82.7% | [4] 97.1% | [5] 102% | [6] 73.8% | [7] 78.3% | [8] 82.2% | [9] 81.7% | [10] 105% | [11] 97.4% | [13] 88.3% | [20] 91.1% | [14] 85.2% | [15] 95.8% | [16] 83.8% | [17] 96.9% | [18] 86.5% | [19] 93.9%

Cc1nc2c(cnn2-c2ccccc2)c(=O)n1-c1ccc(NC(=O)c2ccc(F)cc2)cc1
inactive: [1] 50.2% | [2] 56.2% | [3] 86.1% | [4] 64.6% | [5] 54.4% | [6] 85.2% | [7] 63.9% | [8] 54.6% | [9] 82.5% | [10] 62.3% | [11] 80.7% | [12] 27.2% | [13] 68.4% | [14] 79.1% | [15] 88.9% | [16] 39.6% | [17] 85.5% | [18] 31.8% | [19] 62.9%

CCN1CCN(c2ccc(NC(=O)Nc3ccc(-c4cc(C(=O)NC(C)C)c5ncccc5n4)cc3)cc2C(F)(F)F)CC1
active: [1] -86.3% | [2] -81.2% | [3] -66% | [4] -87.8% | [5] -40.5% | [6] -77.2% | [7] -86.3% | [8] -87.6% | [9] -93.6% | [10] -78.2% | [11] -54.9% | [13] -97.5% | [20] -91.9% | [14] -96% | [15] -16.3% | [16] -92.4% | [17] -98.9% | [18] -95.6% | [19] -88.4%

C#CCNC(=O)[C@]12CCC(C)(C)C[C@H]1C1=CC[C@@H]3[C@@](C)(CCC#N)[C@H](C(=C)C)CC[C@@]3(C)[C@]1(C)CC2
inactive: [1] 58.2% | [2] 76.5% | [3] 77.1% | [4] 68.5% | [5] 66.9% | [6] 26.4% | [7] 64.5% | [8] 40.1% | [9] 74.6% | [10] 68% | [11] 91.4% | [13] 75.9% | [20] 39.6% | [14] 66.8% | [15] 86.2% | [16] 38.2% | [17] 83.4% | [18] 54.4% | [19] 76.3%

COc1ccc(C=CC(=O)c2ccc(-n3c(C)nc4c(cnn4-c4ccccc4)c3=O)cc2)cc1
inactive: [1] 72.4% | [2] 70.6% | [3] 107% | [4] 80.5% | [5] 97.8% | [6] 97.3% | [7] 57.4% | [8] 90.8% | [9] 84.6% | [10] 116% | [11] 83.2% | [12] 12.4% | [13] 60.6% | [14] 84.4% | [15] 92.4% | [16] 65.6% | [17] 77.6% | [18] 74.6% | [19] 53.1%

Nc1nc(-c2ccccc2)cc(-c2cc3ccccc3nc2Cl)n1
inactive: [1] 89.3% | [2] 78.1% | [3] 96.7% | [4] 89.4% | [5] 81.5% | [6] 73.1% | [7] 89.4% | [8] 91% | [9] 89.7% | [10] 110% | [11] 81.5% | [12] 20% | [13] 88.4% | [14] 85.2% | [15] 88.3% | [16] 78.6% | [17] 78.5% | [18] 97.8% | [19] 84.2%

C=C(C)[C@@H]1CC[C@]2(C(=O)OC)CC[C@]3(C)[C@H](CC[C@@H]4[C@@]5(C)CC[C@H](N)C(C)(C)[C@@H]5CC[C@]43C)[C@@H]12
active: [1] -94.8% | [2] -89.3% | [3] -96.5% | [4] -81.6% | [5] -53.7% | [6] -68.9% | [7] -77.8% | [8] -86.9% | [9] -98% | [10] -68.9% | [11] -87.9% | [13] -97.7% | [20] -97.8% | [14] -96% | [15] -65.3% | [16] -94.1% | [17] -99.8% | [18] -70% | [19] -74%

O=C1Nc2cc(Cl)ccc2/C1=C/c1cccc(OCc2ccccc2)c1
active: [4] 0.755% | [5] 3.73% | [6] -6.89% | [7] -63% | [8] 5.95% | [9] -12% | [10] -22.8% | [11] 3.5% | [12] 5.55% | [13] 7.06% | [14] -3.3% | [15] -11.4% | [16] 1.81% | [17] -56.8% | [18] 1.39% | [19] -18.1%
inactive: [1] 11.9% | [2] 21.9% | [3] 29.5%
